Test results reported in PubChem BioAssay.
The source made the active and inactive calls. Unless noted, no rule for the calls is given here.

Assays:
[1] = tested on: XIP peptide (Xip251-270) binding; test: XIP fragment 251-270 binding compounds – biochemical, small-molecule microarray, fluorescence 635/667 nm, 0.1 µg/mL protein, primary screen (AID 1182); conditions: fluorescent protein binding, 635 nm, higher = more signal, called active from +8 up or from −8 down
XIP peptide (Xip251-270) = test: compounds binding XIP fragment 251-270 – biochemical, small-molecule microarray, fluorescence 635/667 nm, 0.5 µg/mL protein, primary screen (AID 1183); conditions: fluorescence 635 nm, higher = more signal
[2] = blood-stage malaria parasite viability loss – strain 3D7, DAPI fluorescence, 100 nL, primary screen (AID 1184);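 also: parasites grown inside human red blood cells in medium with human serum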; conditions: P. falciparum 3D7 growth, 3 d, higher = more signal
[3] = target: Homeobox protein Hox-A13 (Mus musculus) (UniProt Q62424); test: disruptors of Hoxa13 oligonucleotide interaction – biochemical, fluorescence polarization, labeled oligonucleotide, primary screen (AID 1185); conditions: Hoxa13:DNA binding, 15 min, higher = more signal, called active from +8 up or from −8 down
[4] = blockers of DNA damage checkpoint Chk1 activation – imaging, HeLa, hydroxyurea, phospho-Chk1 antibody, percent positive cells, primary screen (AID 1186); conditions: hydroxyurea-induced phospho-Chk1 immunofluorescence imaging, higher = more signal
[5] = blockers of DNA damage checkpoint Chk1 activation – imaging, HeLa, hydroxyurea, phospho-Chk1 nuclear intensity, primary screen (AID 1187); conditions: hydroxyurea-induced phospho-Chk1 immunofluorescence imaging, higher = more signal

Chain of Homeobox protein Hox-A13 (Mus musculus) (Q62424 whole entry, looked up): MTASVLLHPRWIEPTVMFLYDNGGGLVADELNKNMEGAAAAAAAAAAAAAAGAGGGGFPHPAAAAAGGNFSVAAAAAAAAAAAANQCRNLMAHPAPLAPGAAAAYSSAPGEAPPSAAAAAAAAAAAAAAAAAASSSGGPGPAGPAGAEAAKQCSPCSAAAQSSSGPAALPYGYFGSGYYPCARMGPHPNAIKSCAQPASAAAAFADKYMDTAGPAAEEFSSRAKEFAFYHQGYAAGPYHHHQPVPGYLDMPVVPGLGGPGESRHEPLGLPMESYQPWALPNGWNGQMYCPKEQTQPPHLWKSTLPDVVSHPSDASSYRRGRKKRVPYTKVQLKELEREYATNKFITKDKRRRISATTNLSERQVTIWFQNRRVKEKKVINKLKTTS

Structure (SMILES) | composite z-score [1] | composite z-score (XIP peptide (Xip251-270)) | z-score [2] | z-score [3] | z-score [4] | z-score [5]
CN(C)CCCCNC(=O)[C@H]1C[C@H]2C(=O)N3CCC[C@H]3C(=O)N2[C@H]1c1cccc(OCCO)c1 | 0.683 (inactive) | 0.629 | 0.0172 | -3.86 (inactive) | -0.322 (inactive) | 0.0695 (inactive)
CCOC(=O)C[C@H]1[C@H](OC(=O)Cc2ccc3c(c2)OCO3)[C@@H](NC(=O)c2ccc3ccccc3n2)c2cc(OCCCO)ccc2N1C(=O)Cc1ccc(OC)cc1 | 0.322 (inactive) | 0.401 | -2.57 | -1.86 (inactive) | -0.192 (inactive) | 0.225 (inactive)
C=CCN1C(=O)[C@]2(O[C@H](CCn3cc([C@H](O)c4ccccc4)nn3)[C@@H]([Si](C)(C)c3ccc(OC)cc3)[C@@H]2C)c2cc(NC(=O)c3ccc(OC)cc3)ccc21 | 0.586 (inactive) | 0.309 | -2.77 | -4.56 (inactive) | -0.552 (inactive) | 0.0018 (inactive)
Cc1ccc(S[C@]2(C(=O)NCCCN(C)C)CC(=O)N(C3Cc4ccccc4C3)[C@@H]2c2ccc(CO)cc2I)cc1 | -0.261 (inactive) | 0.315 | -0.235 | -3.61 (inactive) | 0.721 (inactive) | 0.848 (inactive)
C=CCNC(=O)[C@H]1[C@@H]2C(=O)O[C@@H](c3ccccc3)[C@@H](c3ccccc3)N2[C@@H](c2ccccc2OCCO)[C@]12C(=O)N(C(=O)OCCOC)c1ccc(C#Cc3ccc(OC)cc3)cc12 | 0.559 (inactive) | 0.807 | -2.16 | -0.0717 (inactive) | 0.0629 (inactive) | 0.539 (inactive)
[N-]=[N+]=Nc1ccccc1[C@H]1OC(c2ccc(OCCCO)cc2)=N[C@@]1(Cc1ccccc1)C(=O)NCC(O)CO (stereo not given in full) | 0.448 (inactive) | 0.536 | -1.84 | -4.34 (inactive) | 0.0068 (inactive) | 0.251 (inactive)
CN(C)CCCC[C@@H]1NC(=O)[C@@H]2C[C@H](C(=O)NCCCCCN)[C@H](c3cccc(OCCO)c3)N2C1=O | 1.14 (inactive) | 0.898 | -0.0568 | -1.29 (inactive) | -0.523 (inactive) | 0.0431 (inactive)
COCCOC(=O)N1C(=O)[C@@]2(c3cc(C#CCC(C(=O)OC)C(=O)OC)ccc31)[C@H](c1ccc(O)cc1)N1[C@H](c3ccccc3)[C@H](c3ccccc3)OC(=O)[C@H]1[C@@H]2C(=O)Nc1nc2ccccc2s1 | 1.49 (inactive) | 0.853 | -1.43 | -2.2 (inactive) | 0.03 (inactive) | 0.0087 (inactive)
NC(=O)N1C(=O)C2C(C1=O)C1C=C(CCCO)C2C(c2ccc(CN3CCCC3)cc2)N1Cc1sc2ccccc2c1Cl (stereo not given) | -0.211 (inactive) | 0.245 | -0.44 | -4.57 (inactive) | 0.252 (inactive) | 0.175 (inactive)
O=C1C[C@@](C(=O)NCc2ccccc2)(c2ccc([N+](=O)[O-])cc2)[C@@H](c2ccc(CO)cc2)N1C1CCCCC1 | 0.58 (inactive) | 0.607 | 0.469 | -2.95 (inactive) | -0.53 (inactive) | -0.0661 (inactive)
CC(C)=CCCC=C(C)C(O)C1C=CC2C(=O)N(c3ccccc3)C(=O)C2N1Nc1ccc(C#N)cc1 (stereo not given) | 1.1 (inactive) | 0.621 | 0.221 | 0.884 (inactive) | -0.0269 (inactive) | -0.294 (inactive)
C=CCOC(=O)[C@H]1[C@@H]2C(=O)O[C@@H](c3ccccc3)[C@@H](c3ccccc3)N2[C@@H](c2ccc(OCCOC(=O)[C@@H]3C[C@@H]4C(=O)N[C@@H](CCCC[N+](C)(C)C)C(=O)N4[C@@H]3c3ccc(O)cc3)cc2)[C@]12C(=O)Nc1ccc(I)cc12 | 0.557 (inactive) | 0.765 | 0.0373 | 6.46 (inactive) | -0.337 (inactive) | -0.0674 (inactive)
COc1cc(C(O)C2C=CC3C(=O)N(c4ccccc4)C(=O)C3N2Nc2ccccc2F)cc(OC)c1OC (stereo not given) | 0.283 (inactive) | 0.737 | -0.267 | -4.84 (inactive) | 0.409 (inactive) | -0.477 (inactive)
O=C1C[C@]2(c3ccc([N+](=O)[O-])cc3)C(=O)N(C3CC3)c3cc(CO)ccc3[C@H]2N1C1CCCCC1 | -0.217 (inactive) | 0.205 | 1.47 | -1.16 (inactive) | -0.214 (inactive) | -0.771 (inactive)
Cc1ccc(S[C@]2(C(=O)NCCCN(C)C)CC(=O)N(Cc3ccccc3C(F)(F)F)[C@@H]2c2ccc(CO)cc2I)cc1 | 0.223 (inactive) | 0.82 | 0.306 | -2.71 (inactive) | 0.0909 (inactive) | 0.675 (inactive)
C=CCN1C(=O)[C@@]2(O[C@@H](CCn3cc([C@H](O)c4ccccc4)nn3)[C@H]([Si](C)(C)c3ccc(OC)cc3)[C@H]2C)c2cc(N3C(=O)c4cccc5cccc3c45)ccc21 | 0.185 (inactive) | 0.21 | -0.816 | -3.29 (inactive) | -0.0586 (inactive) | 0.311 (inactive)
O=C(NC1CC1)[C@@H]1c2ccccc2C(=O)N(Cc2cc(C(F)(F)F)cc(C(F)(F)F)c2)[C@H]1c1ccc(CO)cc1 | 0.684 (inactive) | 0.62 | -1.54 | -2.66 (inactive) | -0.129 (inactive) | -0.394 (inactive)
COC(=O)[C@@]1(Cc2ccc(F)cc2)[C@H]2c3cc(C(=O)N4CCCC4)n(Cc4ccccn4)c3C[C@H]2CN1C(=O)c1ccccc1 | 0.224 (inactive) | 0.769 | -1.68 | -4.98 (inactive) | 0.0348 (inactive) | -0.0643 (inactive)
O=C1O[C@@H](c2ccccc2)[C@@H](c2ccccc2)N2[C@@H](c3ccc(OCCO)cc3)[C@]3(C(=O)Nc4ccc(C#CC5(O)CCCCCC5)cc43)[C@@H](C(=O)O)[C@H]12 | 2.23 (inactive) | 0.688 | -0.0628 | -6.03 (inactive) | -0.167 (inactive) | 0.0604 (inactive)
CN(C)CCCC[C@@H]1NC(=O)[C@H]2C[C@@H](C(=O)O)[C@@H](c3ccc(O)cc3)N2C1=O | 3.67 (inactive) | 0.843 | -0.947 | -1.63 (inactive) | 0.7 (inactive) | 0.571 (inactive)
CCOc1cc(C(O)C2C=CC3C(=O)N(c4ccccc4)C(=O)C3N2Nc2ccccc2F)ccc1O (stereo not given) | 1.11 (inactive) | -0.213 | -0.0969 | -3.71 (inactive) | -0.379 (inactive) | -0.304 (inactive)
CCC(CC)C(O)C1C=CC2C(=O)N(c3ccccc3)C(=O)C2N1Nc1ccccc1F (stereo not given) | 0.977 (inactive) | -0.243 | -0.0776 | -3.13 (inactive) | -0.121 (inactive) | -0.175 (inactive)
OCCCC1=CC(c2ccc(CN3CCCC3)cc2)N(Cc2cccc(OC(F)(F)F)c2)CC1 (stereo not given) | -0.113 (inactive) | -0.504 | -2.86 | -3.15 (inactive) | 0.86 (inactive) | 1.51 (inactive)
COC(=O)[C@@]1(Cc2ccccc2)[C@H]2c3cc(C(=O)N4CCCC4)n(Cc4ccc(OC)c(OC)c4)c3C[C@H]2CN1C(=O)c1ccccc1 | 0.633 (inactive) | 0.0643 | -1.32 | -4.87 (inactive) | 0.243 (inactive) | 0.282 (inactive)
COCCCNC(=O)[C@@]1(Sc2ccc(C)cc2)CC(=O)N(Cc2ccccc2C(F)(F)F)[C@@H]1c1ccc(CO)cc1I | 0.814 (inactive) | -0.251 | -0.284 | -2.03 (inactive) | 0.26 (inactive) | 0.204 (inactive)
